Results published in PubChem BioAssay AID1274 (Emory University Molecular Libraries Screening Center, 2008).
The campaign covered roughly 220,000 compounds. About 1,100 (0.5%) were called active. Shown is part of a subset that was picked to be rich in actives. A number with no mark means an inactive call.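 How the source made its calls: active means inhibition above about 30% (limit read from the data); inactive means the rest.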

What follows are molecules tested against Neutrophil cytosol factor 1 (Homo sapiens) (UniProt P14598) (assay: blockers of p47phox binding to p22phox – biochemical, uHTS, NADPH oxidase regulatory subunit, primary screen (AID 1274;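 further: 0% = p47phox with labelled peptide and 100% = labelled peptide alone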)). Details: p47phox/p22phox peptide binding, fluorescence polarization, 2 h; at 24.7 µM; hits give high values.
Chain of Neutrophil cytosol factor 1 (Homo sapiens) (P14598 whole entry, looked up): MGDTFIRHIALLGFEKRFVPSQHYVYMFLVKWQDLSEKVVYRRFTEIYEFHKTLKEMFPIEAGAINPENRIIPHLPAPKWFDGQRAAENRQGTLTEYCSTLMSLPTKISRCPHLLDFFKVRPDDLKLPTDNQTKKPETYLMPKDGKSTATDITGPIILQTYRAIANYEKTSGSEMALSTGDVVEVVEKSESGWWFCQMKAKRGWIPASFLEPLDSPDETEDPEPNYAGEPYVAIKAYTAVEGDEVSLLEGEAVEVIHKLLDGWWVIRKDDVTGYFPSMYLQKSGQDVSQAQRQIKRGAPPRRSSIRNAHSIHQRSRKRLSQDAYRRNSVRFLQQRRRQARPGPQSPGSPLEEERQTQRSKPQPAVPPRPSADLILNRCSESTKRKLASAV
`CS(=O)(=O)N1CCc2cc(C(=O)Nc3ccccc3)ccc21` showed an inhibition of -4.32%.
Work on `CCNc1ccc(C(=O)OCC(=O)N2c3ccccc3NC(=O)C2(C)C)cc1[N+](=O)[O-]` yielded an inhibition of -6.42%.
In the case of `C[C@@H]1CC[C@]2(O[C@@H](CCO)C[C@H](O)[C@H]2O)O1`, the inhibition is reported as 5.45%.
In the case of `COCCn1c(SCC(=O)Nc2cc(OC)ccc2OC)nc2c(c1=O)SC(C)C2` (stereo not drawn), the inhibition is reported as -1.72%.
`Cc1cc(-c2nc(C)c(-c3nnc(SCC(=O)Nc4ccccc4)n3C)s2)no1` was tested, and the inhibition was -5.21%.
For `CCOc1cc(NC(=O)c2ccco2)c(OCC)cc1NC(=O)COc1ccccc1`, the inhibition was 35.5% (active).
With `CCN(CC(=O)NCCc1ccccc1)S(=O)(=O)c1ccccc1` the inhibition was -6.19%.
For `CC1=CC(C)(C)NC(=S)N1NC(=O)c1ccccc1Cl`, the inhibition was -1.05%.
Work on `Cc1ccc2c(CC(=O)NCc3cccs3)coc2c1` yielded an inhibition of -14.7%.
For `COC(=O)c1nc2n(n1)C(c1ccc([N+](=O)[O-])cc1)C(C(=O)Nc1ccc(Cl)cc1)=C(C)N2` (stereo not drawn), the inhibition was 35.3% (active).
`O=C(O)C1CCN(C(=O)c2cc(F)cc3c2OCOC3)CC1` was tested, and the inhibition was -5.96%.
For `CN(C)c1nc(=Nc2cccc(Cl)c2)ss1`, the inhibition was -21.8%.
`CCN(CC)CCn1cnc2c1c(=O)n(CCOC(=O)c1cc(OC)c(OC)c(OC)c1)c(=O)n2C` was tested, and the inhibition was -17%.
In the case of `CCNC(=S)N1CCC(c2nc3cc(C)c(C)cc3[nH]2)CC1`, the inhibition is reported as -2.83%.
For `O=[N+]([O-])c1cccc(-c2nnc3c4ccccc4c4ccccc4n23)c1`, the inhibition was -1.55%.
Work on `O=C(COC(=O)c1ccc(F)cc1F)Nc1ncccn1` yielded an inhibition of -18.8%.
`CCOC(=O)C1CCN(c2ncnc3c2oc2ccc(Br)cc23)CC1` was tested, and the inhibition was 48.6% (active).
`CCCSc1ncccc1C(=O)O` gave an inhibition of -1.29%.
With `COc1ccc(C)cc1NC(=O)c1ccc(-c2ccc(C(C)=O)cc2)o1` the inhibition was -8.08%.
`COc1ccccc1P(=O)(c1ccccc1)c1ccccc1NC(C)=O` (stereo not drawn) showed an inhibition of 7.25%.
`O=C(COc1ccc([N+](=O)[O-])cc1Cl)Nn1cnnc1` gave an inhibition of -5.37%.
With `CCCc1c(C(=O)O)cnn1-c1ccc(Cl)cc1` the inhibition was -1.8%.
Work on `CCOc1ccc(C(=O)NCCCN2CCCC2=O)cc1` yielded an inhibition of -1.06%.
`Oc1ccc(N2CCN(C(=S)NCc3ccccc3)CC2)cc1` gave an inhibition of -4.47%.
With `COc1ccc(-c2csc3nc(-c4ccccc4F)oc(=O)c23)cc1OC` the inhibition was 89.6% (active).
Work on `Cc1ccc(OCC(=O)Nc2ccc(S(=O)(=O)Nc3ccccn3)cc2)cc1` yielded an inhibition of 5.31%.
With `Cc1ccnc(-n2sc3ccccc3c2=O)n1` the inhibition was 35% (active).
For `COc1ccc(CN2CCOC2=O)cc1OC`, the inhibition was -11.8%.
